# Reference: the supplement of paper PMC6555819
# How the values were obtained:
# Assay in all cases: PBM binding z-score (relative to random genomic background probes); higher = stronger binding; sequences stand for … in GC…GCGATTGACAGCGTAGAATGAAGG
# [1] = test system: FXR:RXRa (NR concentration 270 nM, RXRa partner concentration 90 nM)
# Summary of the method: (§1)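 For binding z-scores, the reference was random background probes on custom Agilent 4×180K protein-binding microarrays. These arrays were incubated 1 h with ligand-free nuclear receptor dimers in PBS pH 7.4, 2% milk, 0.02% Triton X-100, 1 mM DTT, 0.2 mg/mL BSA and 0.4 mg/ml salmon testes DNA. Fluorescence was scanned after antibody detection of each partner (one per run) and regression-normalized.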
# [2] = test system: LXRa:RXRa (NR concentration 270 nM, RXRa partner concentration 90 nM)
# Summary of the method: as §1
# [3] = test system: LXRa homodimer (NR concentration 270 nM)
# Summary of the method: as §1
# [4] = test system: LXRb:RXRa (NR concentration 270 nM, RXRa partner concentration 90 nM)
# Summary of the method: as §1
# [5] = test system: LXRb homodimer (NR concentration 270 nM)
# Summary of the method: as §1
# [6] = test system: PPARa:RXRa (NR concentration 270 nM, RXRa partner concentration 90 nM)
# Summary of the method: as §1
# [7] = test system: PPARg:RXRa (NR concentration 180 nM, RXRa partner concentration 90 nM)
# Summary of the method: as §1
# [8] = test system: PPARg:RXRa 270nM:90nM, anti-RXR (NR concentration 270 nM, RXRa partner concentration 90 nM)
# Summary of the method: as §1
# [9] = test system: PPARg:RXRa 30nM:10nM, anti-RXR (NR concentration 30 nM, RXRa partner concentration 10 nM)
# Summary of the method: as §1
# [10] = test system: PPARg:RXRa 90nM:30nM, anti-RXR (NR concentration 90 nM, RXRa partner concentration 30 nM)
# Summary of the method: as §1
# [11] = test system: PPARg:RXRa DBDmut IVT, anti-RXR (DBD mutation: RXRa K156A/R161A, NR concentration 270 nM, RXRa partner concentration 90 nM)
# Summary of the method: as §1
# [12] = test system: PPARg:RXRa IVT, anti-PPARg (NR concentration 270 nM, RXRa partner concentration 90 nM)
# Summary of the method: as §1
# [13] = test system: PPARg DBDmut:RXRa IVT, anti-PPARg (DBD mutation: PPARg1 K132A/R137A, NR concentration 270 nM, RXRa partner concentration 90 nM)
# Summary of the method: as §1
# [14] = test system: PPARg DBDmut IVT, anti-PPARg (DBD mutation: PPARg1 K132A/R137A, NR concentration 270 nM)
# Summary of the method: as §1
# [15] = test system: PPARg homodimer (NR concentration 180 nM)
# Summary of the method: as §1
# [16] = test system: PXR:RXRa (NR concentration 270 nM, RXRa partner concentration 90 nM)
# Summary of the method: as §1
# [17] = test system: PXR homodimer (NR concentration 270 nM)
# Summary of the method: as §1
# [18] = test system: RARa:RXR (NR concentration 270 nM, RXRa partner concentration 90 nM)
# Summary of the method: as §1
# [19] = test system: RARa homodimer (NR concentration 270 nM)
# Summary of the method: as §1
# [20] = test system: RARb:RXRa (NR concentration 270 nM, RXRa partner concentration 90 nM)
# Summary of the method: as §1
Sequence,PBM binding z-score [1],PBM binding z-score [2],PBM binding z-score [3],PBM binding z-score [4],PBM binding z-score [5],PBM binding z-score [6],PBM binding z-score [7],PBM binding z-score [8],PBM binding z-score [9],PBM binding z-score [10],PBM binding z-score [11],PBM binding z-score [12],PBM binding z-score [13],PBM binding z-score [14],PBM binding z-score [15],PBM binding z-score [16],PBM binding z-score [17],PBM binding z-score [18],PBM binding z-score [19],PBM binding z-score [20]
GCTTACGGGTCAAAGGTTATACCATGAATAGAAT,7.48,5.87,0.778,5.87,0.759,7.21,11.2,9.29,9.29,10.3,4.59,6.16,1.82,1.93,2.73,6.11,0.691,8.2,0.701,4.64
GCGACTGGGACATCAGCAGGTTACCATAACTTAA,-0.41,-0.456,-0.462,-0.188,-0.768,0.248,0.495,-0.264,-0.28,-0.281,1.95,1.18,-0.236,-1.24,-0.146,-0.226,-0.651,-0.109,-0.694,0.0627
AGAACGAGGGCACGCAGAGTTGATAGCAGAGTAG,1.14,0.811,-0.396,0.439,-0.647,2.54,2.51,2.28,0.386,1.35,4.1,4.09,0.653,0.16,0.313,1.55,0.0867,1.22,-0.379,2.92
TCATATAGGTAATACAGGTGAACGTCGGCATCTA,0.964,1.09,0.498,1.15,0.51,1.98,1.72,2.78,4.08,3.27,4.33,3.64,1.21,1.68,1.2,0.756,0.663,1.55,2.19,0.705
GCTATTAGTTGAAAGGGCAACTGAATGATTCTCG,0.614,0.896,0.18,1.1,0.073,2.51,2.65,4.03,2.6,4.54,0.54,1.04,0.18,0.595,1.34,0.933,0.252,1.68,0.584,2.1
CATTACGGGTCACTCCAGGTTATAGCATCGGAGT,5.62,7.54,4.42,5.55,1.54,4.96,4.53,4.77,1.56,3.53,3.99,4.96,1.72,1.65,2.09,5.11,0.705,3.78,0.9,3.97
CCTTACGGGTCACTGACAGTTTATAGCATTTGGA,5.44,4.17,0.494,3.4,-0.118,5.18,4.21,4.37,1.57,3.25,3.68,3.57,0.77,0.36,2.21,4.38,0.495,4.35,1,3.9
CCGACTGGGGCAAAGGTTACCTTACTCAGTACGA,1.37,1.71,-0.345,1.98,-1.42,5.37,10.6,9.12,7.96,9.81,5,5.64,0.278,-0.11,1.61,2.22,-0.485,3.41,-0.487,2.19
TCAGACAGGTGAAGGTAACTGAGGTACGCAGTCG,1.04,1.01,-0.19,0.598,-0.756,1.2,0.727,1.98,3.74,2.96,2.45,1.54,0.121,-0.373,0.384,0.388,-0.0672,0.874,0.545,1.04
